About 83,000 compounds went through this panel and 20% of them were active in at least one assay; those are over-represented in the sample as a whole.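 48-hour exposure, single concentration, 96-well plates; percent growth endpoint where 0 means no net growth. Active: below 10.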 Activity calls are given as the source filed them.
Columns and labels:
Experiment in all cases: NCI-60 one-dose screen, 48 h (100 = growth as untreated, 0 = no growth, -100 = all killed)
SK-MEL-2 melanoma = settings: 10 µM unless noted
EKVX NSCLC = settings: 10 µM
SN12C renal = settings: 10 µM unless noted
UO-31 renal = settings: 10 µM unless noted
TK-10 renal = settings: 10 µM unless noted
ACHN renal = settings: 10 µM unless noted
CAKI-1 renal = settings: 10 µM unless noted
A498 renal = settings: 10 µM unless noted
CCRF-CEM leukemia = settings: 10 µM
MOLT-4 leukemia = settings: 10 µM unless noted

Measured: growth

Nc1cc2c(cc1Br)[nH]c(=O)c1ccccc12
inactive: SK-MEL-2 melanoma 40.2% | EKVX NSCLC 49.5% | SN12C renal 39.8% | UO-31 renal 48.1% | TK-10 renal 44% | ACHN renal 22.5% | CAKI-1 renal 52.9% | A498 renal 56% | CCRF-CEM leukemia 47.1% | MOLT-4 leukemia 20.9%

CC/C(=N\Nc1nc2ccccc2n1C)c1ccccn1
inactive: SK-MEL-2 melanoma 37.6% | SN12C renal 13.6% | TK-10 renal 33.5%
active: EKVX NSCLC 6.6% | UO-31 renal -10.3% | ACHN renal 0.59% | CAKI-1 renal 2.28% | A498 renal -20.7% | CCRF-CEM leukemia 7.72% | MOLT-4 leukemia 1.52%

COc1ccc2nc3cc(Cl)ccc3c(NCCCNC(C)=O)c2c1
inactive: SK-MEL-2 melanoma 52.3% | EKVX NSCLC 68.5% | SN12C renal 38.1% | UO-31 renal 21.2% | TK-10 renal 44.2% | ACHN renal 16.1% | CAKI-1 renal 40.6% | A498 renal 22.6% | CCRF-CEM leukemia 39% | MOLT-4 leukemia 26.5%

Cc1c(O)c(N=Nc2ccc(C(=O)O)c(O)c2)c2ccccc2c1O
inactive: SK-MEL-2 melanoma 92.7% | EKVX NSCLC 66.4% | SN12C renal 96.3% | UO-31 renal 74.3% | TK-10 renal 116% | ACHN renal 97.6% | CAKI-1 renal 84.5% | A498 renal 86.3% | CCRF-CEM leukemia 112% | MOLT-4 leukemia 76.6%

Cc1ccc2c(O)c(O)cc(NC(C)CCCN)c2n1 (stereo not given)
inactive: SK-MEL-2 melanoma 75% | EKVX NSCLC 78% | SN12C renal 32.2% | UO-31 renal 96.8% | TK-10 renal 104% | ACHN renal 108% | CAKI-1 renal 87.4% | A498 renal 81.3% | CCRF-CEM leukemia 39.9%
active: MOLT-4 leukemia 7.64%

CCCCCCCCCCCCCCCCCC1=NCCN1CS(=O)(=O)O
inactive: SK-MEL-2 melanoma 69.9% | EKVX NSCLC 80.1% | SN12C renal 53.2% | UO-31 renal 16.6% | TK-10 renal 89.4% | ACHN renal 47.7% | CAKI-1 renal 17.3% | A498 renal 87.2% | MOLT-4 leukemia 12.3%
active: CCRF-CEM leukemia -5.55%

COc1ccc(NC(=O)/C=C(C)/C=C/C=C(C)/C=C/C2=C(C)CCCC2(C)C)cc1
inactive: SK-MEL-2 melanoma 61.6% | EKVX NSCLC 82.7% | SN12C renal 65.9% | UO-31 renal 53% | TK-10 renal 61.6% | ACHN renal 54% | CAKI-1 renal 66.6% | A498 renal 91.1% | CCRF-CEM leukemia 60.6% | MOLT-4 leukemia 76.1%

O=C(N/N=C/c1coc2ccccc2c1=O)c1cc2oc(-c3ccccc3)cc2[nH]1
inactive: SK-MEL-2 melanoma 75.4% | EKVX NSCLC 90.5% | SN12C renal 120% | UO-31 renal 86.2% | TK-10 renal 143% | ACHN renal 106% | CAKI-1 renal 95.3% | A498 renal 101% | CCRF-CEM leukemia 103% | MOLT-4 leukemia 55.9%

COc1cc(OC)c(NC(=O)n2ncc3cc(Nc4ncnc5ccccc45)ccc32)cc1Cl
inactive: SK-MEL-2 melanoma 102% | EKVX NSCLC 33% | SN12C renal 95.6% | UO-31 renal 64.1% | TK-10 renal 30.8% | ACHN renal 55.1% | CAKI-1 renal 53.6% | A498 renal 54.2% | CCRF-CEM leukemia 102% | MOLT-4 leukemia 96.3%

COc1ccc(Cn2cc3c(c2-c2ccccc2)CCc2cnoc2-3)cc1N
active: CAKI-1 renal 7.24% | A498 renal 1.34%
inactive: SK-MEL-2 melanoma 41% | EKVX NSCLC 16.5% | SN12C renal 36.2% | UO-31 renal 29.7% | TK-10 renal 76.2% | ACHN renal 31% | CCRF-CEM leukemia 18% | MOLT-4 leukemia 25.3%

COc1cc(NC(=O)CSc2nc3ccc(Cl)cc3c(=O)n2-c2ccc(F)cc2)cc(OC)c1OC
inactive: SK-MEL-2 melanoma 92.6% | EKVX NSCLC 67.8% | SN12C renal 78.7% | UO-31 renal 40.6% | TK-10 renal 97.8% | ACHN renal 85.6% | CAKI-1 renal 71.5% | A498 renal 34.8% | CCRF-CEM leukemia 94% | MOLT-4 leukemia 61.8%

COC(=O)Nc1nc2ccc(C(=O)c3ccccc3N(C)C3COC3)cc2[nH]1
inactive: SK-MEL-2 melanoma 24.2% | EKVX NSCLC 53.6% | SN12C renal 44.1% | UO-31 renal 39.9% | TK-10 renal 59.5% | ACHN renal 40.5% | CAKI-1 renal 45.2% | MOLT-4 leukemia 30.3%
active: A498 renal 9.85% | CCRF-CEM leukemia 8.11%

Cc1ccc(OCCn2ccc(=O)n(CCOc3ccc(Cl)cc3C(=O)c3cc(C)cc(C)c3)c2=O)cc1
inactive: SK-MEL-2 melanoma 41.2% | EKVX NSCLC 47% | SN12C renal 62% | UO-31 renal 41.8% | TK-10 renal 61.7% | ACHN renal 60.6% | CAKI-1 renal 47.6% | A498 renal 33.7% | CCRF-CEM leukemia 25.7% | MOLT-4 leukemia 19.2%

COC(=O)c1ccc(C(=Nc2ccc(N(C)C(=O)CN3CCN(C)CC3)cc2)c2c(O)[nH]c3ccc(C(=O)OC)cc23)cc1
inactive: SK-MEL-2 melanoma 47.7% | EKVX NSCLC 64.3% | SN12C renal 17.3% | UO-31 renal 38.3% | TK-10 renal 51.7% | ACHN renal 18.6% | CAKI-1 renal 11.9% | A498 renal 18.2% | CCRF-CEM leukemia 12.3% | MOLT-4 leukemia 14.8%

CCCCCCCCCCCCCCCCC(=O)O.CCCCCCCCCCCCCCCCCC(=O)O.CCCCCCCCCCCCCCCCCC(=O)O.CCCCCCCCCCCCCCCCCC(=O)O.CCCCCCCCCCCCCCCCCC(=O)O.CO[CH-]OC12COC1CC(O)C1(C)C(O)C(OC(C)O)C3=C(C)C(OC(=O)C(O)C([NH-])c4ccccc4)CC(O)(C(OC(=O)c4ccccc4)C21)C3(C)C.[Cu+].[Zn].[Zn].[Zn].[Zn].[Zn] (stereo not given)
inactive: SK-MEL-2 melanoma 69.3% | EKVX NSCLC 29.5% | SN12C renal 29.9% | UO-31 renal 27.2% | TK-10 renal 48% | ACHN renal 36.2% | CAKI-1 renal 27% | A498 renal 45.6% | CCRF-CEM leukemia 23.7% | MOLT-4 leukemia 29%

C/C(=N\Nc1ccc(Cl)cn1)c1ccc2ccccc2n1
inactive: SK-MEL-2 melanoma 35.5% | EKVX NSCLC 11.1% | SN12C renal 18% | TK-10 renal 56.3%
active: UO-31 renal 2.27% | ACHN renal 8.37% | CAKI-1 renal 7.16% | A498 renal -15.7% | CCRF-CEM leukemia 3.63% | MOLT-4 leukemia 3.63%

CCOC(=O)CCCCCCCCC(=O)OCC
inactive: SK-MEL-2 melanoma 112% | EKVX NSCLC 118% | SN12C renal 102% | UO-31 renal 95.7% | TK-10 renal 104% | ACHN renal 113% | CAKI-1 renal 105% | A498 renal 93.9% | CCRF-CEM leukemia 107% | MOLT-4 leukemia 95.2%

CCCCCCCCc1ccc(OCCOCC[N+](C)(C)CC)cc1 (tested in a mixture with another compound)
inactive: SK-MEL-2 melanoma 11.5% | EKVX NSCLC 71% | SN12C renal 21.5% | UO-31 renal 89.4% | TK-10 renal 96.1% | ACHN renal 102% | CAKI-1 renal 98.8% | A498 renal 73.8% | CCRF-CEM leukemia 28.7% | MOLT-4 leukemia 51.4%

COc1cc(Cn2ccc3c2-c2oncc2CC3)cc(OC)c1
inactive: SK-MEL-2 melanoma 28.8% | EKVX NSCLC 53.9% | SN12C renal 38% | UO-31 renal 28.8% | TK-10 renal 61.7% | ACHN renal 47.2% | CAKI-1 renal 23.3% | A498 renal 32.4% | CCRF-CEM leukemia 30.1% | MOLT-4 leukemia 38.4%

CC1=C[C@@H]2c3c(c(O)c(O)c4oc5cc(O)cc(O)c5c(=O)c34)[C@@H](c3cc(O)c(O)c4oc5cc(O)cc(O)c5c(=O)c34)[C@@H]2C(C)(C)C1
inactive: TK-10 renal 13.8% | ACHN renal 12.4% | CAKI-1 renal 19.8%
active: SK-MEL-2 melanoma -22.2% | EKVX NSCLC 8.51% | SN12C renal 2.58% | UO-31 renal -10.2% | A498 renal -14% | CCRF-CEM leukemia 3.51% | MOLT-4 leukemia 4.1%

— PubChem BioAssay (NCI)
